Compound activity: PubChem BioAssay, Broad Institute
This is a sample that favours compounds with a hit; in the whole collection about 0.35% have one here.
ERp5 block = blocks human ERp5 reductase activity on insulin; hit rate 0.05% among 350,000; inhibition, % at 9.99 µM; ERp5 insulin aggregation, absorbance 650 nm, 90 min;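 active = mean replicate inhibition above about 25%, with every replicate also reaching it, limit read from the data, passing the limit was not always enough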
PvdQ acylase = P. aeruginosa PvdQ acylase inhibition; purified PvdQ acylase, fluorescence plate reader; inhibition, % at 10 µM; hit rate 0.063% among 340,000; in the data active = inhibition above about 30%, passing the limit was not always enough
Rtt109 HAT inh = C. albicans Rtt109 histone acetyltransferase inhibition | AID 540336 | purified Rtt109/Vps75, ThioGlo CoA-SH fluorescence, 4 h | inhibition, % at 34.9 µM | hit rate 0.16% among 330,000;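 active = inhibition of at least 50% in every replicate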
ERAP1 inh = ERAP1 (human) enzyme inhibition; recombinant ERAP1, Leu-AMC fluorescence, 60 min; hit rate 0.15% among 340,000; inhibition, % at 10.7 µM; AID 652197; Q9NZ08;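 active = mean replicate inhibition of at least 30%, or all replicates individually reaching that 30% level; inactive = mean below 30% and not every replicate reaching it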
PDI turbidity = inhibitors of human protein disulfide isomerase | PDI insulin aggregation turbidity, A650, 90 min | hit rate 0.052% among 350,000 | inhibition, % at 10 µM | AID 588391;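 active = mean inhibition across replicates of 30% or more, whatever share of single replicates reach that level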
Target sequence (P07237 whole entry, looked up): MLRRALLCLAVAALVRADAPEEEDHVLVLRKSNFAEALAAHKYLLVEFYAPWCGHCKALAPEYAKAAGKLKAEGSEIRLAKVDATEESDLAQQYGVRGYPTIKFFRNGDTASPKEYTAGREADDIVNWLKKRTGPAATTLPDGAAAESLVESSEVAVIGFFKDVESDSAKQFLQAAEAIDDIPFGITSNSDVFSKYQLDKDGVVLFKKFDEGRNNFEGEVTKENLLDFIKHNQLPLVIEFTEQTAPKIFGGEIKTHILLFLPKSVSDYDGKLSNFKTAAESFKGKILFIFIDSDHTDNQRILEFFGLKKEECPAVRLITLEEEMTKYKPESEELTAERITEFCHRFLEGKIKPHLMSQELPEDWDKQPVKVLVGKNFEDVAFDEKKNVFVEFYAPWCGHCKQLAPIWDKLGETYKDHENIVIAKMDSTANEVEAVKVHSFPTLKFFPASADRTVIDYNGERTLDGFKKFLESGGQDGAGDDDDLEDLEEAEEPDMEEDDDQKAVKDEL
Hits are given with their value; . = inactive; ? = inconclusive; / = not tested or not shown.

SMILES | ERp5 block | PvdQ acylase | Rtt109 HAT inh | ERAP1 inh | PDI turbidity
C[C@H]1CN([C@@H](C)CO)C(=O)Cc2cc(NC(=O)c3ccncc3)ccc2O[C@H]1CN(C)S(=O)(=O)c1cn(C)cn1 | 74.4 | / | / | . | /
COC(=O)[C@H]1[C@H](CO)[C@H]2Cn3c(ccc(-c4ccccc4)c3=O)[C@H]2N1Cc1ccccc1F | . | / | / | . | /
CNC[C@H]1Oc2ccc(NC(=O)Cc3cn(C)c4ccccc34)cc2CC(=O)N([C@H](C)CO)C[C@@H]1C | . | / | / | . | /
Cc1cccc(NC(=O)Nc2cc(C)on2)c1 | / | 38.7 | . | / | .
Cc1noc(C)c1NC(=O)N1C[C@H](O)COC[C@@H]2O[C@H](CC(=O)NCC3CC3)CC[C@H]21 | . | / | / | . | /
CC(C)c1nnc(NC(=O)Cc2cccs2)s1 | . | . | . | . | /
Cc1cc(/C=C2\SC(=O)NC2=O)c(C)n1-c1ccc(N2CCOCC2)cc1 | . | . | . | 67 | .
O=C(O)c1ccccc1-c1c2cc(I)c(=O)c(I)c-2oc2c(I)c(O)c(I)cc12 | . | . | . | 106 | .
c1ccc(-c2nc(-c3ccco3)cs2)nc1 | / | . | . | / | .
CC(C)NC(=O)Nc1ccc2c(c1)C(=O)N([C@H](C)CO)C[C@H](C)[C@@H](CN(C)C)OCCCC[C@@H](C)O2 | . | / | / | . | /
Cc1cc(NC(=O)c2cc([N+](=O)[O-])cc([N+](=O)[O-])c2)no1 | . | / | / | / | .
Cc1ccc(NC(=S)N(CCCN2CCCC2)Cc2cccn2Cc2ccc(Cl)cc2)cc1C | . | . | 61.8 | . | .
O=C(O)CN1C(=O)/C(=C\c2cccc(OC(=O)c3ccco3)c2)SC1=S | . | . | . | . | .
CCC(=O)N(C)C[C@H]1Oc2ncc(C#Cc3ccncc3)cc2C(=O)N([C@H](C)CO)C[C@@H]1C | . | / | / | . | /
C[C@@H]1CCCCO[C@H](CN(C)C(=O)CCC(F)(F)F)[C@H](C)CN([C@@H](C)CO)C(=O)c2cc(NS(=O)(=O)c3ccc(Cl)cc3)ccc2O1 | . | / | / | . | /
O=C(/C=C/c1ccc(O)cc1)c1ccc(O)cc1O | . | . | . | . | 41.0
O=C1NC[C@H](Cc2ccccc2)N(C[C@H]2CCCN2C[C@H](Cc2ccc(O)cc2)N2C[C@H](Cc3ccc(O)cc3)N(CC3CCCCCC3)C(=O)C2=O)C1=O | . | . | . | . | 39.0
CN1C(=O)c2cc(NC(=O)C3CCOCC3)ccc2OC[C@H]2O[C@H](CC(=O)O)CC[C@@H]21 | . | / | / | . | /
CCOC(=O)c1c(C)oc2c1c(C=NCCO)c(O)c1ccccc12 | . | . | 52.5 | . | .
O=C(C1CC1)N1CC(=O)N2[C@H](CO)[C@H](c3ccc(Br)cc3)[C@@H]2C1 | . | / | / | . | /
C[C@H](CO)N1C[C@H](C)[C@H](CN(C)Cc2ccncc2)Oc2c(NC(=O)NC3CCCCC3)cccc2C1=O | . | / | / | . | /
CCC[n+]1c(C)sc2c(OC)ccc(OC)c21 | . | . | ? | 51.6 | .
COc1ccccc1CN(C)c1ccc(S(=O)(=O)N2CCN(C)CC2)cn1 | 31 | . | . | . | .
Cc1c(O)ccc2c(CC(=O)N[C@@H](Cc3c[nH]c4ccccc34)C(=O)O)cc(=O)oc12 | . | . | . | . | 60
Cc1ccc2c(c1)Oc1ccc([N+](=O)[O-])cc1C(=O)N2 | . | . | . | . | .
COC(=O)[C@]1(C)N[C@H](CN(C)S(=O)(=O)c2ccc(OC(F)(F)F)cc2)[C@@H]2C(=O)N(C)C(=O)[C@@H]21 | 34.1 | . | . | . | .
C[C@H]1CN([C@@H](C)CO)C(=O)Cc2cc(NC(=O)CCN3CCOCC3)ccc2O[C@H]1CN(C)C | . | / | / | . | /
COc1ccc(NC(=O)Nc2ccc3c(c2)C(=O)N([C@@H](C)CO)C[C@H](C)[C@H](CN(C)C(=O)C2CCCCC2)OCCCC[C@@H](C)O3)cc1 | . | / | / | . | /
O=C(O)CN1C(=O)/C(=C\c2ccc(OC(=O)c3ccco3)cc2)SC1=S | . | . | . | . | 43.1
COc1ccc(CCNC(=O)CN2C(=O)NC3(CCCCC3C)C2=O)cc1 (centres undefined) | . | . | 51.1 | . | .
